For test [1], the target named is Beta-2 adrenergic receptor (Homo sapiens) (UniProt P07550). As to the kind of experiment: qHTS validation assay of beta-arrestin-biased ligands of beta2-adrenergic receptor (AID 485366). The essentials:
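Compound series up to 46 microM applied to beta2-AR/beta-arrestin Tango cells, 18 hr, 37 degrees C, 5% CO2. Read-out: tTA-driven luciferase luminescence, converted to %Activity; concentration-response curves assigned curve classes.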
Background: In qHTS, concentration-response curves come from the screen itself.

The nature of test [2]: Quantitative high throughput screen for delayed death inhibitors of the malarial parasite plastid, 48 hour incubation (AID 488752). Further: nearly all actives have a fitted effect of over 65% in size. Further: potency means the concentration at half of the fitted maximal effect. The essentials:
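First, compound was pinned into RPMI 1640 medium containing 0.5% Albumax. Next, reporter-parasite-infected erythrocytes were added to 2% hematocrit and 0.1% parasitemia. After 48 h at 37 C under 5% CO2, luciferase detection reagent was added and luminescence read.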

Test [3] concerns the target Thioredoxin reductase 1, cytoplasmic (Rattus norvegicus) (UniProt O89049). The experiment in a line: qHTS Assay for Substrates of Mammalian Selenoprotein Thioredoxin Reductase 1 (TrxR1) (AID 488772).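 Further: series mostly up to about 57 µM; a drop in NADPH fluorescence below the no-compound background marks a TrxR1 substrate.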 The essentials: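 In this dual-purpose format, potential substrates are identified from the first fluorescence read after selenite addition, not from the 8-minute delta. Rat enzyme is preincubated with NADPH and then with compound at ~22 deg C.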

Test [4] has as its target Flap endonuclease 1 (Homo sapiens) (UniProt P39748). As to the kind of experiment: qHTS Validation Assay for the Inhibitors of Human Flap endonuclease 1 (FEN1) (AID 488816). Further: potency means the concentration at half of the fitted maximal effect. An outline of the steps: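 Steps: add FEN1 (10 nM reagent) or buffer only; pin compounds; hold 15 min at room temperature; start with substrate, 50 nM final; read at 0 and 15 min; correct, normalize and fit a four-parameter Hill curve.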

Test [5] has as its target M-phase phosphoprotein 8 (Homo sapiens) (UniProt Q99549). The experiment in a line: qHTS Validation Assay for Inhibitors for MPP8 Chromodomain Interactions with Methylated Histone Tails (AID 488949). Further: nearly all actives have a fitted effect of over 55% in size. Further: potency means the concentration at half of the fitted maximal effect. An outline of the steps:
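Disruption of the preformed MPP8–trimethyl-H3K9 peptide complex (both 50 nM, 30 min, RT) is measured after 30 min compound exposure, using AlphaScreen proximity beads; aurintricarboxylic acid titration serves as plate control.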

The target in test [6] is Thioredoxin reductase 1, cytoplasmic (Rattus norvegicus) (UniProt O89049). As to the kind of experiment: qHTS Assay for Inhibitors of Mammalian Selenoprotein Thioredoxin Reductase 1 (TrxR1) (AID 488773).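 Further: drop in NADPH fluorescence over an 8 min run after selenite addition; series mostly up to about 57 µM; nearly all actives have a fitted effect of over 40% in size.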 To be noted: Potency: inhibition. The essentials: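 Inhibition is scored from the loss of NADPH fluorescence between first and last reads of an 8-min kinetic run. Selenite (400 uM) was the substrate, added after 15 min compound preincubation at room temperature.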

The nature of test [7]: Quantitative high throughput screen for delayed death inhibitors of the malarial parasite plastid, 96 hour incubation (AID 488745). Further: nearly all actives have a fitted effect of over 70% in size. Further: potency means the concentration at half of the fitted maximal effect. The essentials:
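Readout is firefly luciferase luminescence from an integrated reporter in P. falciparum; lower signal marks inhibited growth. Cultures at 2% hematocrit and 0.1% parasitemia were treated with compound across two generations (96 h, 37 C, 5% CO2).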

The target in test [8] is Chromobox protein homolog 1 (Homo sapiens) (UniProt P83916). The experiment in a line: qHTS Validation Assay for Inhibitors of HP1-beta Chromodomain Interactions with Methylated Histone Tails (AID 488953). Further: nearly all actives have a fitted effect of over 50% in size. Further: potency means the concentration at half of the fitted maximal effect. The essentials:
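Disruption of preformed HP1-beta:H3K9me3 peptide complexes (both 50 nM, PBS pH 7.4 with 0.01% Tween-20) is measured by AlphaScreen after 30 min compound exposure at room temperature, using streptavidin donor and nickel chelate acceptor beads at 10 ug/mL final.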

Test [9] deals with ATP-dependent 6-phosphofructokinase (Trypanosoma brucei brucei) (UniProt O15648). The experiment in a line: qHTS Validation Assay to Find Inhibitors of T. brucei phosphofructokinase (AID 485368). An outline of the steps: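 qHTS format, up to 57 uM. PFK 1.25 nM; F6P 0.5 mM; ATP 0.1 mM; 5 mM MgCl2, 0.01% Tween20, 0.1% BSA; 0.1 M TEA pH 8.0; 45 min RT; ADP-Glo readout; no-enzyme control = full inhibition.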

Records with an inconclusive call do not appear. Where a structure was tested more than once in an assay, its records may differ in their call. Active and inactive are the calls of the source. The call rests on the fitted dose curve; in most records, active means well fitted curve in the direction sought with a large enough effect; inconclusive means small, poorly fitted or top-dose-only effect, or another doubt; inactive means no such curve, though single readings can be large; an effect the other way counts as inactive or inconclusive.

Here are results for 29 compounds from PubChem BioAssay (NCATS).

Sequence of Flap endonuclease 1 (Homo sapiens) (P39748 whole entry, looked up): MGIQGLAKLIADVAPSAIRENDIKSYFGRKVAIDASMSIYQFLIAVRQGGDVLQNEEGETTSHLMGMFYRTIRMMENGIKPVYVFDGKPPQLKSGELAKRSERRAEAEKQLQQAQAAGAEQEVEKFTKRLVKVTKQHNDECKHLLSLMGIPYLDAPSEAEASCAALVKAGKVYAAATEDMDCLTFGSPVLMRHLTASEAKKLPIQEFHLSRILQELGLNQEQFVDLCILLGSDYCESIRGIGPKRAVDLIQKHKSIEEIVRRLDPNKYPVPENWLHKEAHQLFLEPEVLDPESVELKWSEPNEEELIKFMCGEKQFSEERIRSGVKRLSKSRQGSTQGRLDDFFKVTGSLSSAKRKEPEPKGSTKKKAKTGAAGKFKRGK
Sequence of Beta-2 adrenergic receptor (Homo sapiens) (P07550 whole entry, looked up): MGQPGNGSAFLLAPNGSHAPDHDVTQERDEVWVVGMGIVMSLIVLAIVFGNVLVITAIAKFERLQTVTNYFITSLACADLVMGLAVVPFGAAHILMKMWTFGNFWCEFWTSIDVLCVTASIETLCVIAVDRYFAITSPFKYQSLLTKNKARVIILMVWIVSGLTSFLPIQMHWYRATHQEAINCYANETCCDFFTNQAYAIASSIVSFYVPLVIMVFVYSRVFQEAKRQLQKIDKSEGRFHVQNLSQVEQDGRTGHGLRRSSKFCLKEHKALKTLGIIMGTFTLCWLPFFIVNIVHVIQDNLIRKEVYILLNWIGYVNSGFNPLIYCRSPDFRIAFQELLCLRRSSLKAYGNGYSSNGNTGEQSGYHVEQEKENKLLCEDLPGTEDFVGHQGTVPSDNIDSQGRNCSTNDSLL
Sequence of Thioredoxin reductase 1, cytoplasmic (Rattus norvegicus) (O89049 whole entry, looked up): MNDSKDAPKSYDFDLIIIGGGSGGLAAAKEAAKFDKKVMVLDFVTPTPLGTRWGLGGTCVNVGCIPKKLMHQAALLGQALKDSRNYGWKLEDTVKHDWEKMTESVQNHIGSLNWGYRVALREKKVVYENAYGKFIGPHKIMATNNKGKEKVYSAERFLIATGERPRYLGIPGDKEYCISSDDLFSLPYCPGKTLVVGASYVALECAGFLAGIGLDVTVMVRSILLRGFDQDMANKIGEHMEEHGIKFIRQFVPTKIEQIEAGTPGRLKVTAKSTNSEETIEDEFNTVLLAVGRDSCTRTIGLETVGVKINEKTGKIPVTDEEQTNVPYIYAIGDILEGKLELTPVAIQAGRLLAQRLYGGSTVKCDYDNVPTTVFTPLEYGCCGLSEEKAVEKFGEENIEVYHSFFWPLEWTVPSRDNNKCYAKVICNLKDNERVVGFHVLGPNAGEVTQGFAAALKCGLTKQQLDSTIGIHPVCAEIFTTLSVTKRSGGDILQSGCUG
Sequence of Chromobox protein homolog 1 (Homo sapiens) (P83916 whole entry, looked up): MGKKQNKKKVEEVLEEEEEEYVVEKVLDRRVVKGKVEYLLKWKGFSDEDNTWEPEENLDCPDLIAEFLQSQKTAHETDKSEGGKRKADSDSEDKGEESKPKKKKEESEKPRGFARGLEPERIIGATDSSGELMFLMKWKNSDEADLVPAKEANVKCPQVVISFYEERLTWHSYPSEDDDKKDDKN
Sequence of M-phase phosphoprotein 8 (Homo sapiens) (Q99549 whole entry, looked up): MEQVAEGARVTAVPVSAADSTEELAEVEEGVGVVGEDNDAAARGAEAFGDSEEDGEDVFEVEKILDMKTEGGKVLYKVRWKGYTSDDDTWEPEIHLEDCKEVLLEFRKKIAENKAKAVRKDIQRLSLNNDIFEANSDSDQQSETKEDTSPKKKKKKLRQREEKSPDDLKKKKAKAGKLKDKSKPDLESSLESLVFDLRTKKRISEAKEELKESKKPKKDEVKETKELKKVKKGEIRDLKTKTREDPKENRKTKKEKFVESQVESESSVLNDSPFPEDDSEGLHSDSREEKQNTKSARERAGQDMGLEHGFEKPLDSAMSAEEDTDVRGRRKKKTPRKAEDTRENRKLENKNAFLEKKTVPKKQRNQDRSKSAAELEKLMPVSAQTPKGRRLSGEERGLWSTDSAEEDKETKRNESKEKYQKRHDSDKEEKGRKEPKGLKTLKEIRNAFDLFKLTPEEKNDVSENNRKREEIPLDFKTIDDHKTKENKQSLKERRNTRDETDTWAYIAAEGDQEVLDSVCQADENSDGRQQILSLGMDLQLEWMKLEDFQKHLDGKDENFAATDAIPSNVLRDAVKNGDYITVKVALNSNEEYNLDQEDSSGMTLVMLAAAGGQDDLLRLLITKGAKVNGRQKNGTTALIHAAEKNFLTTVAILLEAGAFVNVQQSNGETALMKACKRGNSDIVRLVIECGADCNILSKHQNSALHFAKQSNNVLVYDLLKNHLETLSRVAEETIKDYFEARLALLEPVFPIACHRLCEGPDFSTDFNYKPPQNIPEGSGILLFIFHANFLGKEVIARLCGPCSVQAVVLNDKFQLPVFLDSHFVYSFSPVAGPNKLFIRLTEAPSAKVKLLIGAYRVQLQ
Sequence of ATP-dependent 6-phosphofructokinase (Trypanosoma brucei brucei) (O15648 whole entry, looked up): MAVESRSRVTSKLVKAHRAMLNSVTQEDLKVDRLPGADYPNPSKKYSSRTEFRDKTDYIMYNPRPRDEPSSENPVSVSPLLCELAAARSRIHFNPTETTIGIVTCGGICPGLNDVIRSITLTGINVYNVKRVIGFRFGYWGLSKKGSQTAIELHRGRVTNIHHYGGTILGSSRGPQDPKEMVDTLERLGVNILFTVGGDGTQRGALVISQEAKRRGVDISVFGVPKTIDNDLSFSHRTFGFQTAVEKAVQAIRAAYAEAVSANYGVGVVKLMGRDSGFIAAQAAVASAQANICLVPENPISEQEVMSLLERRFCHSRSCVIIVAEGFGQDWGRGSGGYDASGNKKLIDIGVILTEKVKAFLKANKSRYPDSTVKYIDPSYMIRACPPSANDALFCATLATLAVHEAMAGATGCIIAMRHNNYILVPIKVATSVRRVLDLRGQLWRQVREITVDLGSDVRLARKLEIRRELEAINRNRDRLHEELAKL

With `N[C@@H](Cc1c[nH]c2ccc(O)cc12)C(=O)O`, the compound was called inactive in test [1] and in test [3]. Also, the Potency entry in [2], in test [4] and in test [5] was “inactive” throughout.

Take `Fc1ccc([C@@H]2CCNC[C@H]2COc2ccc3c(c2)OCO3)cc1`: the call in test [1] and in test [3] was inactive. Further, the Potency entry in test [6] and in [4] was “inactive” throughout.

With `O=c1c(-c2ccc(O)cc2)coc2cc(O)cc(O)c12`, the compound was called inactive in test [1] and in test [3]. The Potency entry in test [6], in [4] and in test [5] was “inactive” in each case.

`CN1C(C(=O)Nc2ccccn2)=C(O)c2ccccc2S1(=O)=O`: the outcome in [1] and in test [3] was inactive. Further, the Potency entry in test [7], in [2], in [6], in [4] and in test [5] was “inactive” throughout.

For `O=c1c(O)c(-c2ccc(O)c(O)c2)oc2cc(O)cc(O)c12`, the compound was classed as inactive in test [1] and in [3]. Moreover, in [6], the Potency result is “inactive”.

As for `COc1ccc(C2CNC(=O)C2)cc1OC1CCCC1` (centres undefined), the outcome in test [1] was inactive. Also, the Potency result in [7], in test [2], in test [6] and in test [4] was “inactive” each time.

Take `CN(C)CCCN1c2ccccc2CCc2ccc(Cl)cc21`: the compound was called inactive in [1] and in [3]. In addition, the Potency in [7] is 3.29 µM (active); in test [2] it was 1.31 µM (active). The Potency result in [6], in test [4] and in [5] was “inactive” in each case.

For `CC#C[C@]1(O)CC[C@H]2[C@@H]3CCC4=CC(=O)CCC4=C3[C@@H](c3ccc(N(C)C)cc3)C[C@@]21C`, the result in test [1] and in test [3] was inactive. For the same compound, the Potency entry in test [6] and in test [4] was “inactive” each time. Moreover, the Potency in test [5] is 11.9 µM (active); in test [8], 25.1 µM (active).

For `COc1cc2c(c(OC)c1OC)-c1ccc(OC)c(=O)cc1[C@@H](NC(C)=O)CC2`, the compound was called inactive in test [1] and in [3]. The Potency result in [7] and in test [2] was “inactive” each time.

As to `Cn1c(=O)c2[nH]cnc2n(C)c1=O`, the compound was called inactive in test [1] and in test [3]. In addition, the Potency entry in [7], in test [2], in test [6], in test [4] and in [8] was “inactive” each time.

For `CN(C)C(=O)C(CCN1CCC(O)(c2ccc(Cl)cc2)CC1)(c1ccccc1)c1ccccc1`, the compound was called inactive in test [1] and in [3]. Also, the Potency entry in [6] is “inactive”.

As for `O=C1N(c2ccccc2)c2ccccc2C1(Cc1ccncc1)Cc1ccncc1`, the compound was classed as inactive in test [1] and in test [3]. Besides, the Potency result in test [6] and in [4] was “inactive” in each case.

For `OCCN(CCO)c1nc(N2CCCCC2)c2nc(N(CCO)CCO)nc(N3CCCCC3)c2n1`, the compound was classed as inactive in [1] and in [3]. Besides, the Potency was 10.4 µM (active) in test [7] and 9.28 µM (active) in [2]. For the same compound, the Potency result in test [6] and in test [4] was “inactive” each time.

On to `O=C1Cc2cc(CCN3CCN(c4nsc5ccccc45)CC3)c(Cl)cc2N1`, for which the result in test [1] and in [3] was inactive. The Potency result in test [9], in test [6], in test [4] and in test [5] was “inactive” in each case.

Consider `OCCN1CCN(CCCN2c3ccccc3Sc3ccc(C(F)(F)F)cc32)CC1`, for which the compound was classed as inactive in test [1] and in test [3]. Besides, the Potency result in [6] and in [4] was “inactive” in each case.

Consider `COc1ccc(CCN(C)CCCC(C#N)(c2ccc(OC)c(OC)c2)C(C)C)cc1OC` (centres undefined), for which the call in test [1] was inactive.

Turning to `Clc1ccc2c(c1)C(N1CCNCC1)=Nc1ccccc1O2`, the outcome in [1] and in test [3] was inactive. In addition, the Potency entry in test [6], in test [4] and in test [5] was “inactive” each time.

`COc1ccccc1OCC(O)CN1CCN(CC(=O)Nc2c(C)cccc2C)CC1` (centres undefined): the outcome in test [1] was inactive. Besides, the Potency result in test [7], in test [2], in [6], in [4] and in [5] was “inactive” throughout.

In the case of `CN(C)CCC=C1c2ccccc2C=Cc2ccccc21`, the compound was classed as inactive in test [1] and in test [3]. In addition, the Potency result in test [6], in test [4] and in [8] was “inactive” throughout.

`O=C(Nc1ccc([N+](=O)[O-])cc1Cl)c1cc(Cl)ccc1O`: the compound was called inactive in [1] and in test [3]. Further, the Potency result in [9], in test [6], in test [4] and in test [8] was “inactive” in each case.

With `CN1CCN(CCCN2c3ccccc3Sc3ccc(Cl)cc32)CC1`, the compound was called inactive in test [1] and in test [3]. Further, the Potency entry in test [6] and in test [4] was “inactive” throughout.

Regarding `COC(=O)Nc1nc2ccc(C(=O)c3cccs3)cc2[nH]1`, the compound was classed as inactive in [1] and in test [3]. The Potency result in test [6] and in test [8] was “inactive” each time.

As to `O=C1c2c(O)ccc(O)c2C(=O)c2c(NCCNCCO)ccc(NCCNCCO)c21`, the call in test [1] and in test [3] was inactive. Moreover, the Potency in test [7] is 1.31 µM (active); in test [2], 2.08 µM (active); in test [4], 2.99 µM (active). Besides, in test [6], the Potency result was “inactive”.

Take `COc1ccccc1OCCNCC(O)COc1cccc2[nH]c3ccccc3c12` (centres undefined): the outcome in test [3] was inactive. Besides, the Potency result in test [6] and in [4] was “inactive” in each case.

As for `Cn1ccc2cc3c(cc21)CCN3C(=O)Nc1cccnc1`, the call in test [1] and in [3] was inactive. Further, the Potency result in [6] is “inactive”. Also, in [5], the Potency was 39.8 µM (active) and inactive.

For `CNCCCC12CCC(c3ccccc31)c1ccccc12`, the result in test [1] and in [3] was inactive. In addition, the Potency entry in test [2], in [4] and in test [8] was “inactive” each time.

Regarding `Cn1cnc2c1c(=O)[nH]c(=O)n2C`, the compound was called inactive in [1] and in test [3]. Moreover, the Potency result in test [7], in test [2], in test [6], in test [4], in test [5] and in [8] was “inactive” in each case.

`COc1cc2nc(N3CCN(C(=O)C4COc5ccccc5O4)CC3)nc(N)c2cc1OC` (centres undefined): the result in [1] and in [3] was inactive. Also, the Potency in test [7] is 3.29 µM (active); in test [2] it was 4.15 µM (active). Besides, the Potency result in test [6] is “inactive”.

For `COc1ccccc1N1CCN(CC(O)COc2cccc3ccccc23)CC1` (centres undefined), the compound was classed as inactive in test [1] and in [3]. The Potency entry in [7], in [2], in test [6] and in [4] was “inactive” throughout.
